This is an account of results in PubChem BioAssay (NCATS).

Test [1] is described as follows: Cell Viability - SK-N-SH (AID 435; calls by dose curve; further: potency means the concentration at half of the fitted maximal effect). The note with it: SK-N-SH neuroblastoma cell viability qHTS. In short, it runs like this: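 Human neuroblastoma line, 40 h exposure at 37 °C, ATP quantified via luciferase luminescence; DMSO and 100 uM tamoxifen define 0 and 100% inhibition for AC50 fitting.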
A general note: In qHTS, concentration-response curves come from the screen itself.

Test [2] in a line: Cell Viability - N2a (AID 540).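 Further: plate controls were DMSO alone for no effect and tamoxifen control for full effect; nearly all actives have a fitted effect of over 45% in size.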 The note with it: N2a mouse neuroblastoma cell viability; activity change, negative = cytotoxicity: at 92.2 µM (top of the series). In short, it runs like this:
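N2a mouse neuroblastoma, 1500 cells/well, 5 hr settle; compound 40 hr, 37 °C; CellTiter-Glo 20 min RT; luminescence; Hill-fit AC50.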

Test [3] is described as follows: Cell Viability - H-4-II-E (AID 543). Further: on the % scale 0 is the no-effect control and ±100 the full control effect; nearly all actives have a fitted effect of over 35% in size. In short, it runs like this: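 qHTS, rat hepatoma H-4-II-E, 1500 cells/well; 40 hr compound exposure, 37 °C; CellTiter-Glo ATP luminescence after 20 min RT; AC50 by standard Hill fit.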
Test [4] is described as follows: Cell Viability - Renal Proximal Tubule (AID 545).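 Further: 0% = DMSO only and -100% = 100 µM tamoxifen; nearly all actives have a fitted effect of over 40% in size.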 The note with it: renal proximal tubule cells viability, primary cells of rat origin; activity change, negative = cytotoxicity: at 91.7 µM (top of the series). In short, it runs like this:
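In this qHTS format, normal rat kidney-derived proximal tubule cells in complete culture medium receive compound titrations, then sit 40 hours at 37 °C before luciferase-based ATP quantitation; potency is reported as AC50 from concentration-response curves.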

The nature of test [5]: Cell Viability - LYMP2-001 (AID 921).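 Further: cells exposed to compound for 24 h at 37 °C; 0% = DMSO only and full inhibition = tetraoctylammonium bromide control wells; nearly all actives have a fitted effect of over 70% in size.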 Summed up:
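A lymphoblastoid cell line of human origin was treated with library compounds across a concentration series for 24 hours, and viable cell number was estimated from ATP-driven luciferase light output. Hill modeling gave AC50.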

The nature of test [6]: MultiTox-Fluor Cytotoxicity Assay - LYMP1-001 - Live Cells (AID 947).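 Further: 0% = DMSO only and full inhibition = tetraoctylammonium bromide control.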
Test [7] can be described thus: MultiTox-Fluor Cytotoxicity Assay - LYMP1-002 - Dead Cells (AID 960).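 Further: cells exposed to compound for 16 h at 37 °C; 0% = DMSO and 100% = tetraoctylammonium bromide; nearly all actives have a fitted effect of over 60% in size.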 Summed up:
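Readout: fluorescence at 485/520 from cell-impermeant bis-AAF-R110 cleaved by proteases leaking from damaged cells. LYMP1-002 lymphoblastoid line, 16 hr compound treatment at 37 C, concentration-response in qHTS format; Hill-equation AC50 values.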

The nature of test [8]: Cell Viability - LYMP1-003 - Assay at 40 hr (AID 964). Further: on the % scale 0 is the no-effect control and ±100 the full control effect; nearly all actives have a fitted effect of over 60% in size. Summed up: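 LYMP1-003 lymphoblastoid cells, 2500/well; 5 hr preincubation, 40 hr compound exposure, 37 C; CellTiter-Glo 30 min RT; luminescence; Hill-fit AC50. Positive control tetraoctylammonium bromide.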
Test [9] is described as follows: Cell Viability - LYMP2-004 (AID 966).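 Further: cells exposed to compound for 24 h; plate controls were DMSO only for no effect and tetraoctylammonium bromide control for full effect; nearly all actives have a fitted effect of over 65% in size.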 Summed up:
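Luminescent ATP read-out (CellTiter-Glo, 30 min RT) after 24 hr compound exposure at 37 C; 2500 lymphoblastoid cells/well, complete medium. Decrease in ATP = cytotoxicity; AC50 from standard Hill model.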

Test [10] in a line: Cell Viability - LYMP2-009 (AID 968).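 Further: cells exposed to compound for 24 h at 37 °C; 0% = DMSO alone and the full-kill end = tetraoctylammonium bromide at 92 µM; nearly all actives have a fitted effect of over 55% in size.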
A short description of test [11]: Cell Viability - LYMP2-015 (AID 971).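 Further: cells exposed to compound for 24 h; 0% = DMSO only and full effect = 92 µM tetraoctylammonium bromide; nearly all actives have a fitted effect of over 55% in size.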 Summed up: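 qHTS cytotoxicity: 2500 cells/well, 5 hr 37 C, compound 24 hr 37 C, CellTiter-Glo 30 min RT, luminescence. Loss of ATP = toxicity; AC50 via standard Hill fit.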
Test [12] is described as follows: Cell Viability - LYMP2-017 (AID 972).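 Further: cells exposed to compound for 24 hours at 37 °C; on the % scale 0 is the no-effect control and ±100 the full control effect; nearly all actives have a fitted effect of over 55% in size.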 In short, it runs like this: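 Luminescent ATP read-out (CellTiter-Glo, 30 min RT) reports viable cell number. Cells: human lymphoblastoid line, 2500 per well, 5 hr preincubation, 24 hr compound exposure at 37 C. AC50 is derived from qHTS concentration-response data using the standard Hill model.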
Test [13] is described as follows: Cell Viability - LYMP2-019 (AID 973).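 Further: cells exposed to compound for 24 h at 37 °C; 0% = DMSO alone and full effect = 92 µM tetraoctylammonium bromide; nearly all actives have a fitted effect of over 55% in size.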 In short, it runs like this:
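qHTS, 1536-well; 2500 cells/well; 5 hr pre-incubation, 24 hr compound exposure, 37 C; CellTiter-Glo added, 30 min RT; luminescence read; AC50 via standard Hill equation.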

A short description of test [14]: Cell Viability - LYMP2-010 (AID 981). Summed up: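 qHTS cytotoxicity, 1536-well: 2500 cells/well, 5 hr settle, 24 hr compound at 37 C, CellTiter-Glo 30 min RT, luminescence read. Decrease in ATP = toxicity; AC50 via standard Hill equation. Positive control tetraoctylammonium bromide.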
A short description of test [15]: qHTS assay for small molecule agonists of retinoid X receptor alpha signaling (AID 588544; calls by dose curve). The note with it: HEK293T RXRa-UAS-bla, beta-lactamase reporter, 18 h; 530 nm emission.
The target of test [16] is Retinoic acid receptor RXR-alpha (Homo sapiens) (UniProt P19793). The test is described as above.
Test [17] deals with Thyroid hormone receptor beta (Homo sapiens) (UniProt P10828). Nature of the test: qHTS assay for small molecule antagonists of thyroid hormone receptor beta signaling (AID 588547; active means well fitted inhibition curve with a large enough effect in the signal ratio, with a control signal flat, not every such curve was filed as active; the % refers to the signal ratio;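 further: cells stimulated with 0.4 nM T3 agonist during compound exposure; on the % scale 0 is the no-effect control and ±100 the full control effect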). The note with it: TR-UAS-bla HEK293, beta-lactamase ratio, antagonist mode, 18 h. In short, it runs like this:
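TR-UAS-bla GripTite HEK293 cells in 2% charcoal/dextran FBS medium were preincubated 4 h at 37 C, given compound (0.59 nM to 92 uM) plus 0.4 nM T3 (final) for 18 h, then CCF4 for 2 h at RT; Hill fit gave IC50.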

Test [18] in a line: qHTS assay for small molecule disruptors of the mitochondrial membrane potential - 5 hr assay (AID 651755; calls by dose curve; further: nearly all actives have a fitted effect of over 40% in size; further: potency means the concentration at half of the fitted maximal effect). In short, it runs like this: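 Seed HepG2 overnight, add compound, incubate 5 hr at 37C and 5% CO2, stain 30 min with Mito-MPS, then measure monomer (490/535 nm) and aggregate (540/590 nm) fluorescence.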
A short description of test [19]: qHTS assay for small molecule agonists of the antioxidant response element (ARE) signaling pathway measured by Nrf2-dependant transcriptional activity (AID 720636; active means well fitted curve in the direction sought with a large enough effect in the repeat runs; an effect the other way counts as inactive or inconclusive;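 further: HepG2 cells with an ARE-driven luciferase reporter; % of control where 0% means no effect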). In short, it runs like this:
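Nrf2-dependent transcription is measured in ARE-luc HepG2 cells: compound is applied for 16 hr at 37 C after a 6 hr attachment period, and luciferase activity is quantified by luminescence using ONE-Glo.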

The target in test [20] is Nuclear receptor subfamily 1 group I member 2 (Rattus norvegicus) (UniProt Q9R1A7). The test can be described thus: qHTS assay for small molecule activators of the rat pregnane X receptor (rPXR) signaling pathway (AID 651751; call rule not given here; further: 0% is about no effect). The note with it: rPXR reporter cells, luciferase (One-Glo), 24 h.

SMILES strings stand for the structures. “And” between values parts separate entries of the source, which are not always exact repeats. Equal entries are not always repeated. Records with an inconclusive call do not appear. The source made the active and inactive calls. Unless noted, the call rests on the fitted dose curve; in most records, active means well fitted curve in the direction sought with a large enough effect; inconclusive means small, poorly fitted or top-dose-only effect, or another doubt; inactive means no such curve, though single readings can be large; an effect the other way counts as inactive or inconclusive.

Nuclear receptor subfamily 1 group I member 2 (Rattus norvegicus), sequence (Q9R1A7 whole entry, looked up): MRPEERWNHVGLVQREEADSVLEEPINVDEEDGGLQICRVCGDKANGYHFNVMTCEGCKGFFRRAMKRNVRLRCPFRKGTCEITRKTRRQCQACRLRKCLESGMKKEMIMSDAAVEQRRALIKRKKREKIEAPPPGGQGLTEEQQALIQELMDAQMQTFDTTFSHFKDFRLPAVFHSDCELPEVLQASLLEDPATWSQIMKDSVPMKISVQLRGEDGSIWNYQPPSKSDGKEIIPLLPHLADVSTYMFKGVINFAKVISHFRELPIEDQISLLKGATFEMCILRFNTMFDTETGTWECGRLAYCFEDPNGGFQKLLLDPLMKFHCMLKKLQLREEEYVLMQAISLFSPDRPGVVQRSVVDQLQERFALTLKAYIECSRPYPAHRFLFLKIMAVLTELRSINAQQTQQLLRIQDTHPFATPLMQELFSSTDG
Thyroid hormone receptor beta (Homo sapiens), sequence (P10828 whole entry, looked up): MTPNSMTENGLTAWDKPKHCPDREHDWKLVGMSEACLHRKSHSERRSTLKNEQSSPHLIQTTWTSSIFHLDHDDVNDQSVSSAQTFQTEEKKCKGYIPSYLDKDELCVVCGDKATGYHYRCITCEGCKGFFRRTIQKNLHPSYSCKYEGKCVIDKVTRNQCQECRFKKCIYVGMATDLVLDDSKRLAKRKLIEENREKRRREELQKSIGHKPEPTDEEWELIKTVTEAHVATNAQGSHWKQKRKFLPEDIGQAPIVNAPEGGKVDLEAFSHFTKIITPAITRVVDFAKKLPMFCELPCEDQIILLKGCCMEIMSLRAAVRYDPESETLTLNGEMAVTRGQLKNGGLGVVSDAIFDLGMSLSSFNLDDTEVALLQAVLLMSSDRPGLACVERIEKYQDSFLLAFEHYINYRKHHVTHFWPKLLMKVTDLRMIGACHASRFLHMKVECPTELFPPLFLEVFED
Retinoic acid receptor RXR-alpha (Homo sapiens), sequence (P19793 whole entry, looked up): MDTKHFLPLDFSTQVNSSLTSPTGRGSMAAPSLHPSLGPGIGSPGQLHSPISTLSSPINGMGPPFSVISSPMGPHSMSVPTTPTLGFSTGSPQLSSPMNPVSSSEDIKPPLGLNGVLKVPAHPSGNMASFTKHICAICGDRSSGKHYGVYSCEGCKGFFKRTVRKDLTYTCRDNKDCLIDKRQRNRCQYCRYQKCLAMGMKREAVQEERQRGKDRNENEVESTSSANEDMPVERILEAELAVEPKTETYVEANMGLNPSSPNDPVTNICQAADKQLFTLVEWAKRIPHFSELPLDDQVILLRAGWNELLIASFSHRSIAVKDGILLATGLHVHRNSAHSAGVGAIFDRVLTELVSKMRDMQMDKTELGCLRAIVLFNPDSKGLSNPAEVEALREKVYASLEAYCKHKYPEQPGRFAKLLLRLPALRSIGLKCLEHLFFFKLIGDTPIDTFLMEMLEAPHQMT

With `c1ccncc1`, the Potency in test [1] was > 92 µM (inactive). Moreover, in [2], the activity change, negative = cytotoxicity was -3.08% (inactive). Also, the Potency entry in test [3], in [4], in test [5], in test [6], in test [7] and in test [8] was “inactive” each time. The Potency entry in [9], in [10], in [11], in test [12], in [13] and in test [14] was “inactive” in each case. The Potency result in [16], in test [18] and in test [19] was “inactive” each time. The results for the max response in test [15] and in test [20] were 1.38% and 3.74% (inactive), respectively. Besides, in test [17], the activity change % (negative = inhibition) is -8.3% (inactive).
Take `Cc1cc(=O)oc2cc(O)cc(O)c12`: the Potency in test [1] is > 92 µM (inactive). The activity change, negative = cytotoxicity in test [2] is -0.482% (inactive). Further, the Potency result in [3], in test [4], in test [5], in test [6], in [7] and in test [8] was “inactive” each time. The Potency result in test [9], in [10], in [11], in test [12], in [13] and in [14] was “inactive” in each case. Also, the Potency result in [19] is “inactive”. In [20], the max response was -2.67% (inactive).
As to `c1cc2c3c(c1)ccc1cccc(c13)C2`, the Potency in [1] was > 92 µM (inactive). Also, in test [2], the activity change, negative = cytotoxicity was 0.332% (inactive). The Potency entry in test [3], in [4], in test [5], in [6], in test [7] and in test [8] was “inactive” in each case. In addition, the Potency entry in test [9], in test [11], in [12], in [13], in test [14] and in [16] was “inactive” in each case. Also, the Potency result in test [18] and in test [19] was “inactive” in each case. In addition, the max response in test [15] is -13.6%; in [20], -0.774% (inactive). In addition, the activity change % (negative = inhibition) in test [17] is -0.0299% (inactive).
Consider `CN(C)c1ccc(Cc2ccc(N(C)C)cc2)cc1`, for which, in test [1], the Potency was > 92 µM (inactive). The activity change, negative = cytotoxicity in test [2] was -41% (inactive). For the same compound, the Potency result in test [4], in [5], in [6], in test [7], in test [8] and in test [9] was “inactive” each time. Moreover, the Potency entry in test [10], in test [11], in test [12], in [13], in [14] and in test [19] was “inactive” each time. Also, in [17], the activity change % (negative = inhibition) was 1.5% (inactive). Besides, the max response in test [20] is 1.5% (inactive) and 4.81% (inactive).
Take `Nc1ccc2c(c1)C(=O)c1ccccc1C2=O`: the activity change, negative = cytotoxicity in test [2] is -27.2% (inactive). Besides, the Potency entry in test [6], in test [7], in test [8], in test [9] and in test [16] was “inactive” throughout. The max response in test [15] is 6.46% and 2.42%. In addition, in [17], the activity change % (negative = inhibition) is -15.9% (inactive). In test [18], the Potency is 1.5 µM (active).
On to `CCCCOC(=O)COc1ccc(Cl)cc1Cl`, for which, in [1], the Potency was > 92 µM (inactive). Moreover, the activity change, negative = cytotoxicity in test [2] was 7.15% (inactive). Further, the Potency result in test [3], in test [4], in test [5], in [6], in test [7] and in test [8] was “inactive” in each case. In addition, the Potency result in test [9], in test [10], in test [11], in [12], in test [13] and in test [14] was “inactive” throughout. Besides, the Potency result in test [16], in [18] and in test [19] was “inactive” in each case. The max response was 4.2% and -8.56% in [15]; -2.3% (inactive) and -1.06% (inactive) in [20]. Further, the activity change % (negative = inhibition) in test [17] was 7.32% (inactive) and -4.27% (inactive).
